Experimental findings from PubChem BioAssay (EPA / NIEHS) are described below.

As a reminder, the AC50 is the concentration at which the activity in the assay is half-maximal.

A short description of experiment [1]: ATG_PPRE_CIS: Attagene CIS-FACTORIAL HepG2 Assay for human Peroxisome Proliferator-activated Response Element (PPRE) (AID 2282958). The note with it: HepG2 PPRE cis-element reporter, Attagene transcription factor profiling; actives raise or lower the signal. An outline of the steps: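 Transcript-level reporter induction in transfected HepG2 cells after 24 h chemical exposure, quantified by fluorescence from RT-PCR products separated by capillary electrophoresis.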

Experiment [2] can be described thus: ATG_RORE_CIS: Attagene CIS-FACTORIAL HepG2 Assay for human RAR-related Orphan Receptor Element (RORE) (AID 2282959). The note with it: HepG2 Attagene cis-factorial RORE reporter, mRNA; actives raise or lower the signal. Put shortly:
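Multiplexed reporter assay measuring mRNA induction from a cis promoter element in transiently transfected HepG2 cells after 24 h treatment. Detection via RT-PCR and capillary electrophoresis fluorescence; DMSO serves as baseline.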

A short description of experiment [3]: ATG_Sox_CIS: Attagene CIS-FACTORIAL HepG2 Assay for human SRY-box transcription factor (SOX) (AID 2282960). The note with it: HepG2 Attagene cis-factorial SOX reporter, mRNA; actives raise or lower the signal. An outline of the steps: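 Cells were transfected with reporter constructs under cis-regulatory promoters, then exposed to chemicals for 24 h. Reporter transcripts were quantified by fluorescence after RT-PCR and capillary electrophoresis; activity was fitted in both directions against DMSO.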

Experiment [4] has as its target Transcription factor Sp1 (Homo sapiens) (UniProt P08047). In words: ATG_Sp1_CIS: Attagene CIS-FACTORIAL HepG2 Assay for human Specificity Protein 1 (Sp1) (AID 2282961). As to conditions: HepG2 Sp1 cis-reporter transcription, actives raise or lower the signal. An outline of the steps:
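Measures mRNA induction of an Sp1-linked reporter in HepG2 cells 24 h post-dosing. Multiplexed reporters read by RT-PCR and capillary electrophoresis; DMSO serves as negative control and baseline.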

Experiment [5] is described as follows: ATG_SREBP_CIS: Attagene CIS-FACTORIAL HepG2 Assay for human Sterol Regulatory Element Binding (SREBP) (AID 2282962). The note with it: HepG2 Attagene cis-factorial SREBP reporter, mRNA; actives raise or lower the signal. An outline of the steps:
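Twenty-four hours after chemical dosing of transfected HepG2 cultures, reporter RNA was converted to cDNA, amplified, end-labelled with 6-FAM and resolved by capillary electrophoresis. Responses were fitted relative to DMSO.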

Experiment [6] has as its target Signal transducer and activator of transcription 3 (Homo sapiens) (UniProt P40763). Briefly: ATG_STAT3_CIS: Attagene CIS-FACTORIAL HepG2 Assay for human Signal Transducer and Activator of Transcription 3 (STAT3) (AID 2282963). As to conditions: HepG2, Attagene cis-factorial STAT3 reporter transcription; actives raise or lower the signal. An outline of the steps: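 Values derive from bidirectional fits relative to DMSO of reporter mRNA levels, measured by RT-PCR with capillary electrophoresis, in HepG2 cells carrying transiently transfected cis-regulated reporter units and exposed 24 h.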

The nature of experiment [7]: ATG_TA_CIS: Attagene CIS-FACTORIAL HepG2 Assay for human TA Basal Promoter (AID 2282964). As to conditions: HepG2 Attagene CIS-factorial TA basal promoter reporter; actives raise or lower the signal. Put shortly:
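HepG2 cells transiently transfected with multiple reporter units under cis promoter elements, reporting endogenous transcription factor activity; this endpoint tracks the TA basal promoter as background control. Reporter mRNA after 24 h dosing measured by RT-PCR/capillary electrophoresis; bidirectional fits versus DMSO.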

The nature of experiment [8]: ATG_TCF_b_cat_CIS: Attagene CIS-FACTORIAL HepG2 Assay for human T-Cell-Factor with beta-catenin (TCF/b-cat) (AID 2282965). The note with it: HepG2 TCF/beta-catenin cis-reporter transcription, actives raise or lower the signal. An outline of the steps: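 Cells of the HepG2 line carry transiently transfected reporter units whose promoters respond to endogenous factors. Twenty-four hours post-dosing, reporter mRNA induction is measured by fluorescent RT-PCR and capillary electrophoresis, with DMSO as baseline.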

A short description of experiment [9]: ATG_TAL_CIS: Attagene CIS-FACTORIAL HepG2 Assay for human TAL Basal Promoter (AID 2282966).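 Note: background control endpoint measuring basal TAL promoter reporter mRNA not a specific factor.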 As to conditions: HepG2 Attagene cis-factorial TAL promoter reporter; actives raise or lower the signal. An outline of the steps:
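HepG2 cells transiently transfected with multiplexed cis-promoter reporter units, dosed 24 h. Reporter mRNA quantified by RT-PCR, 6-FAM labelling, HpaI digestion and capillary electrophoresis; TAL basal promoter serves as background control, fitted bidirectionally versus DMSO.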

Experiment [10] in a line: ATG_TGFb_CIS: Attagene CIS-FACTORIAL HepG2 Assay for human Transforming Growth Factor (TGF) (AID 2282967). As to conditions: HepG2 Attagene CIS TGFb reporter, mRNA transcription; actives raise or lower the signal. Put shortly: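 HepG2 cells transiently transfected with cis-promoter-driven multiple reporter units measure endogenous TF activity; reporter mRNA quantified at 24 h by RT-PCR, FAM labeling, HpaI digestion and capillary electrophoresis. Bidirectional fit vs DMSO.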

A short description of experiment [11]: ATG_VDRE_CIS: Attagene CIS-FACTORIAL HepG2 Assay for human Vitamin D Receptor Element (VDRE) (AID 2282968). As to conditions: HepG2 VDRE cis-reporter transcription, actives raise or lower the signal. Put shortly: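 Cell-based multiplexed reporter format in human liver HepG2 cells, 24 h post-dose. Fluorescence from capillary electrophoresis of reporter cDNA gives the signal, with DMSO as negative control and baseline.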

The target in experiment [12] is X-box-binding protein 1 (Homo sapiens) (UniProt P17861). Briefly: ATG_Xbp1_CIS: Attagene CIS-FACTORIAL HepG2 Assay for human X-box Binding Protein 1 (XBP1) (AID 2282972). The note with it: HepG2 XBP1 cis-element reporter, Attagene multiplex; actives raise or lower the signal. Put shortly:
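After a 24-hour chemical exposure of HepG2 cells carrying cis-regulated reporters, reporter mRNA levels are assessed. Quantification uses RT-PCR, 6-FAM labelling and capillary electrophoresis. Gain- or loss-of-signal is fitted against DMSO.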

Experiment [13] in a line: ATG_M_19_TRANS: Attagene TRANS-FACTORIAL HepG2 Assay for M19 Transcription Factor (Internal Marker) (AID 2282974; active = hit-call score of the fitted dose curve at least 0.9, where 1 is the maximum). The note with it: HepG2 Attagene TRANS-FACTORIAL M19 internal marker reporter. Put shortly:
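After transfection of HepG2 with GAL4-UAS-driven reporter constructs, cells are dosed for 24 h. Total RNA is reverse-transcribed, reporter sequences PCR-amplified and labelled, then HpaI-digested and sized by capillary electrophoresis.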

Experiment [14] addresses Bile acid receptor (Homo sapiens) (UniProt Q96RI1). In words: ATG_FXR_TRANS: Attagene TRANS-FACTORIAL HepG2 Assay for Farnesoid X Receptor (FXR) (AID 2282979; active = hit-call score of the fitted dose curve at least 0.9, where 1 is the maximum;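 note: hits raise reporter mRNA above DMSO so AC50 marks FXR activation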). The note with it: HepG2 Attagene TRANS FXR-GAL4 reporter transcription. An outline of the steps:
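HepG2 cells were transiently transfected with GAL4-UAS reporters driven by chimeric NR-Gal4 proteins and dosed for 24 h. Reporter mRNA was quantified by RT-PCR, fluorescent labelling, HpaI digestion and capillary electrophoresis, with gain of signal scored versus DMSO.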

Experiment [15] addresses Glucocorticoid receptor (Homo sapiens) (UniProt P04150). Briefly: ATG_GR_TRANS: Attagene TRANS-FACTORIAL HepG2 Assay for human Glucocorticoid Receptor (GR) (AID 2282978; active = hit-call score of the fitted dose curve at least 0.9, where 1 is the maximum;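 note: activators score as hits since higher reporter transcript over DMSO is fitted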). As to conditions: HepG2 Attagene TRANS GR reporter, mRNA transcription. Put shortly:
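Multiplexed TRANS reporter system, HepG2; 24 h exposure; RNA → oligo(dT) RT → reporter-specific PCR → 6-FAM primer extension → HpaI cut → CE fluorescence. Gain-of-signal vs DMSO.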

Experiment [16] addresses Steroid hormone receptor ERR1 (Homo sapiens) (UniProt P11474). Briefly: ATG_ERRa_TRANS: Attagene TRANS-FACTORIAL HepG2 Assay for human Estrogen-Related Receptor alpha (ERRa) (AID 2282971; active = hit-call score of the fitted dose curve at least 0.9, where 1 is the maximum). The note with it: HepG2 Attagene TRANS reporter, ERRa transactivation. An outline of the steps: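 HepG2 cells transiently transfected with GAL4-UAS reporter units and chimeric NR-Gal4 constructs; after 24 hour compound incubation, reporter mRNA quantified by RT-PCR, fluorescent labelling and capillary electrophoresis, gain of signal versus DMSO.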

A short description of experiment [17]: ATG_GAL4_TRANS: Attagene TRANS-FACTORIAL HepG2 Assay for GAL4 (Internal Marker) (AID 2282976; active = hit-call score of the fitted dose curve at least 0.9, where 1 is the maximum). The note with it: HepG2 Attagene TRANS GAL4 internal marker reporter. Put shortly: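 Background-control readout: GAL4-UAS reporter transcript in transiently transfected HepG2 cells after 24 h compound exposure. Measured by RT-PCR, 6-FAM primer extension, HpaI digest and capillary electrophoresis; gain-of-signal fit versus DMSO.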

The target in experiment [18] is Estrogen receptor (Homo sapiens) (UniProt P03372). In words: ATG_ERa_TRANS: Attagene TRANS-FACTORIAL HepG2 Assay for human Estrogen Receptor alpha (ERa) (AID 2282970; active = hit-call score of the fitted dose curve at least 0.9, where 1 is the maximum). As to conditions: HepG2 Attagene TRANS ERa GAL4 reporter, mRNA. An outline of the steps:
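HepG2 cells transiently transfected with multiplexed GAL4-UAS reporter units read out chimeric NR-Gal4 activity. After 24 h compound exposure, reporter mRNA was quantified by RT-PCR, 6-FAM labeling, HpaI digestion and capillary electrophoresis, relative to DMSO.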

Records with an inconclusive call do not appear. Activity calls are given as the source filed them. Rule for the calls, unless noted: active = hit-call score of the fitted dose curve at least 0.9, where 1 is the maximum; inactive = score below 0.9.

X-box-binding protein 1 (Homo sapiens), sequence (P17861 whole entry, looked up): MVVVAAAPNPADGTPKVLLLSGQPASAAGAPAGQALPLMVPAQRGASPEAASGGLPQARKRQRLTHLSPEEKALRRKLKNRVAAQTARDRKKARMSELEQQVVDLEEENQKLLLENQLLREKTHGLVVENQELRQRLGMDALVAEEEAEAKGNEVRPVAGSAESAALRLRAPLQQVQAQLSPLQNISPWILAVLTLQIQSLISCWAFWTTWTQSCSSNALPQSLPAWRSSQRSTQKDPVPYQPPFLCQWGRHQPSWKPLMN
Signal transducer and activator of transcription 3 (Homo sapiens), sequence (P40763 whole entry, looked up): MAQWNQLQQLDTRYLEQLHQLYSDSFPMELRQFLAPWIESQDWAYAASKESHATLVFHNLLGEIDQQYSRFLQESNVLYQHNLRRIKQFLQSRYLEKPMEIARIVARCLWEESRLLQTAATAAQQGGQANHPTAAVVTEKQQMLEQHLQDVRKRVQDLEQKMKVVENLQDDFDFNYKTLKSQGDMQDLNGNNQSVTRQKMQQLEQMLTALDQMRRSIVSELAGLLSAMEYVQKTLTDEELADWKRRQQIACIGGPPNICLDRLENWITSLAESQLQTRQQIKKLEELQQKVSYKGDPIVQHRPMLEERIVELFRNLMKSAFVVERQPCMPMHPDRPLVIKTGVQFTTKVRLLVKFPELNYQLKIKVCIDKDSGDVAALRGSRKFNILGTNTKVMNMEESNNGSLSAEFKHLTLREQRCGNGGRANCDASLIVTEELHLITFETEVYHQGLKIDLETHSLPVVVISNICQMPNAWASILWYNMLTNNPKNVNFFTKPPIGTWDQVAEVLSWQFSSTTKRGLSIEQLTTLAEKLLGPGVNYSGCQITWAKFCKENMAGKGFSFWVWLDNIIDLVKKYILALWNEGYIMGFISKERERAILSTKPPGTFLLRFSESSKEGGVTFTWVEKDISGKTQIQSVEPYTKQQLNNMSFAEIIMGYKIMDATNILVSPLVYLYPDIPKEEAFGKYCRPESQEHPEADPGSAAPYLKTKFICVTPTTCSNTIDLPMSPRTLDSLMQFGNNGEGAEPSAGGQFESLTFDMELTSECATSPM
Transcription factor Sp1 (Homo sapiens), sequence (P08047 whole entry, looked up): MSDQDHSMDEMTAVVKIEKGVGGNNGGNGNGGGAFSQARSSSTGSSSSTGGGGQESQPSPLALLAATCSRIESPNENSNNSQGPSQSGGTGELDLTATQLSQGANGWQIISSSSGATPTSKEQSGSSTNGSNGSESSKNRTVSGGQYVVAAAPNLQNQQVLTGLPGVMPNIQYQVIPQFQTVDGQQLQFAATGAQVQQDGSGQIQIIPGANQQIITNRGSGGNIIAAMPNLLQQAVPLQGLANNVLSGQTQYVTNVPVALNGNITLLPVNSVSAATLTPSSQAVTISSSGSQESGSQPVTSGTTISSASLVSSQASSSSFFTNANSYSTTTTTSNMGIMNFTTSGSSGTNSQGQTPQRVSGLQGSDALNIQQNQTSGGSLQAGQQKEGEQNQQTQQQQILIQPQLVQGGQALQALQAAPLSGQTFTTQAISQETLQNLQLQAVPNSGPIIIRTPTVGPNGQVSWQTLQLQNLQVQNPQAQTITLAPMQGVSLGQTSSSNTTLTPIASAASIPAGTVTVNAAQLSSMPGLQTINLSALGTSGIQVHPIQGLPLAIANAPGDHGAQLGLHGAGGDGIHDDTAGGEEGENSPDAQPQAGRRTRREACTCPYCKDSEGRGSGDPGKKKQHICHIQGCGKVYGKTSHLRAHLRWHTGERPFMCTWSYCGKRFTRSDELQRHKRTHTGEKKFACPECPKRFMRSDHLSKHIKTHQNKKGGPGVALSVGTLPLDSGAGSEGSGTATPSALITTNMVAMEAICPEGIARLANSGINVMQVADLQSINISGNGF
Bile acid receptor (Homo sapiens), sequence (Q96RI1 whole entry, looked up, the tested form may be a part): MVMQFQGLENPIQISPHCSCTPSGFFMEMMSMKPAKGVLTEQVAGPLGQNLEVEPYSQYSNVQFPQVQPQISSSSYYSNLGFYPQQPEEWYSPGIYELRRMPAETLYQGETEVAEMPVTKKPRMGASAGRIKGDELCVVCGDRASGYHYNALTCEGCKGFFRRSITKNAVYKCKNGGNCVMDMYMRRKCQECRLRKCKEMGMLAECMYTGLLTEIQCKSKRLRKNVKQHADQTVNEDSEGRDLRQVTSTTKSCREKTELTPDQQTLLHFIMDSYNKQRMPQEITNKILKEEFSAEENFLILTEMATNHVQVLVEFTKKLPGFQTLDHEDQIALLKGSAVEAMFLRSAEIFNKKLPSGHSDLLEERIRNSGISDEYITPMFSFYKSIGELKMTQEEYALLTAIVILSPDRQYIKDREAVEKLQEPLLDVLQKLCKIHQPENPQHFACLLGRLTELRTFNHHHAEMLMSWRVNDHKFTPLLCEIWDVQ
Steroid hormone receptor ERR1 (Homo sapiens), sequence (P11474 whole entry, looked up, the tested form may be a part): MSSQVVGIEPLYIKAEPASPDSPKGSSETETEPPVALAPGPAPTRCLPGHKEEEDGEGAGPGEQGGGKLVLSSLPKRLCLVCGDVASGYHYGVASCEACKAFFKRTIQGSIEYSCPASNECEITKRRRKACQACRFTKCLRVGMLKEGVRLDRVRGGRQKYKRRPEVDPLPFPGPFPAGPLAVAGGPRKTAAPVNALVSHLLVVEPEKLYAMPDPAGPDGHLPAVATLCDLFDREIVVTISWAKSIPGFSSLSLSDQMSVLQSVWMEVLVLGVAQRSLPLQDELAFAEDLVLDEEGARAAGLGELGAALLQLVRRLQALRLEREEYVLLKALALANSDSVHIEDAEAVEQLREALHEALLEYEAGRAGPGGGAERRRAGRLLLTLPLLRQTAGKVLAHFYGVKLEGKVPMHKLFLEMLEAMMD
Glucocorticoid receptor (Homo sapiens), sequence (P04150 whole entry, looked up): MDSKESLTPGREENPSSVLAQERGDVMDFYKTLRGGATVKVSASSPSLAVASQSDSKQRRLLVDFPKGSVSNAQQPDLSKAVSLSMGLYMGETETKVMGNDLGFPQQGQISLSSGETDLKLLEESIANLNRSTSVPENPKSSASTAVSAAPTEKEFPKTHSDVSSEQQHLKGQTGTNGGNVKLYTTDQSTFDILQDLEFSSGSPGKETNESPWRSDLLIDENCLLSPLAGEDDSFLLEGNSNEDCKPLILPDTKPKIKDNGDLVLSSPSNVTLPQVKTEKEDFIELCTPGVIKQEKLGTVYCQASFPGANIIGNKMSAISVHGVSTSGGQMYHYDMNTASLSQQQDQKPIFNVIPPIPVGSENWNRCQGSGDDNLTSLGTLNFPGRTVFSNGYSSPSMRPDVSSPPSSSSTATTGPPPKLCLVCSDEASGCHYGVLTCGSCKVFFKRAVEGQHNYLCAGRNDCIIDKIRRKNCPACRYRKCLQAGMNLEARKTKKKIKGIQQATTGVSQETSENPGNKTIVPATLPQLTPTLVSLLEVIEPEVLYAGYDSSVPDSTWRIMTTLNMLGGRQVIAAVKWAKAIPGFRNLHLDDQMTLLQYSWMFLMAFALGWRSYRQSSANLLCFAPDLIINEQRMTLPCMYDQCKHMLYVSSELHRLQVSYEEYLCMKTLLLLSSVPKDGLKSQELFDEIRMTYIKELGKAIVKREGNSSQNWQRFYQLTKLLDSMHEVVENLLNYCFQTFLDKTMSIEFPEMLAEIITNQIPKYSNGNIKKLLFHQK
Estrogen receptor (Homo sapiens), sequence (P03372 whole entry, looked up, the tested form may be a part): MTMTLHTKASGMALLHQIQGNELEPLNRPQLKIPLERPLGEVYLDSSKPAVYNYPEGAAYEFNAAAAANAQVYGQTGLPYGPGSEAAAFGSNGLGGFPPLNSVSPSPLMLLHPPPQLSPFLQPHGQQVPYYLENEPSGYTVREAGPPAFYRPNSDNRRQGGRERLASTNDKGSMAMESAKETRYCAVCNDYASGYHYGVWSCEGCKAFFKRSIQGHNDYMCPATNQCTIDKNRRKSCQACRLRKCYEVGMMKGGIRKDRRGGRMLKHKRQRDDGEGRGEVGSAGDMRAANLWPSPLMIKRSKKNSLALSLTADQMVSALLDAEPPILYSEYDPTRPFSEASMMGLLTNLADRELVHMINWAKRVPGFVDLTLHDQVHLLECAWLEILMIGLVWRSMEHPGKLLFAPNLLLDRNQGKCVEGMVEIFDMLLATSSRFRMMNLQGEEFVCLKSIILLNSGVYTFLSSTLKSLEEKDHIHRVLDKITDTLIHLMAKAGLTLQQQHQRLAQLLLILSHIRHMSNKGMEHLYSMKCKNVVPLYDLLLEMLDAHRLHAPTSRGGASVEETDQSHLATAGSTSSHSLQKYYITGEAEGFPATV

As to `CN(C)C(=O)NC1(c2ccccc2)CCN(CCC[C@]2(c3ccc(Cl)c(Cl)c3)CCCN(C(=O)c3ccccc3)C2)CC1`, the AC50 in experiment [1] is 4.58 µM (active); in experiment [2] it was 4.93 µM (active); in experiment [4], 4.73 µM (active); in experiment [5] it was 0.762 µM (active); in [6], 4.4 µM (active); in experiment [11], 2.75 µM (active). For the same molecule, the AC50 in experiment [12] was 4.69 µM (active). The outcome in experiment [3], in experiment [7], in [8], in experiment [9], in experiment [10] and in [13] was inactive. Moreover, the result in [14] was inactive.

Regarding `CN(C)CCCN1c2ccccc2Sc2ccc(Cl)cc21`, the call in [1], in experiment [2], in experiment [3], in experiment [4], in experiment [6] and in [7] was inactive. The molecule was classed as inactive in [9], in experiment [10], in [12], in [15] and in experiment [14]. Besides, the figures for the half-maximal activity concentration (AC50) in [5], in experiment [8] and in [11] were 6.99 µM (active), 7.68 µM (active) and 11.1 µM (active), respectively.

Regarding `CC(C)NCC(O)c1ccc(O)c(O)c1` (stereo not given), the call in experiment [1], in experiment [2], in experiment [3], in experiment [4], in experiment [5] and in [6] was inactive. For the same molecule, the call in experiment [7], in experiment [8], in [9], in [10], in [11] and in experiment [16] was inactive. In addition, the molecule was classed as inactive in [12] and in experiment [17].

In the case of `O=C(O)c1[nH]n(-c2ccc(S(=O)(=O)O)cc2)c(=O)c1N=Nc1ccc(S(=O)(=O)O)cc1`, the call in experiment [1], in [2], in experiment [3], in experiment [4], in experiment [5] and in experiment [6] was inactive. The outcome in experiment [7], in experiment [8], in [9], in [10], in [11] and in experiment [18] was inactive. Moreover, in experiment [17], the molecule was called inactive.
